Data as given in PubChem BioAssay (NCI).
Compounds without any hit were thinned out: in the full panel of roughly 83,000, 20% have a hit.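 Each cell line was grown in a 96-well plate and treated with one concentration of compound for 48 hours. Values below 10 were considered active.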 Values without a mark were called inactive. Activity calls are given as the source filed them.

System: HL-60(TB) leukemia
Assay: NCI-60 one-dose screen, 48 h (100 = growth as untreated, 0 = no growth, -100 = all killed)
Settings: 10 µM unless noted

Row | SMILES | growth
1 | Cc1cc(N/N=C/c2nc(-c3ccc(Br)cc3)oc2C)c2cc(Cl)ccc2n1 | -0.0323% (active)
2 | CCn1cc(-c2[nH]c(=S)ncc2-c2ccc(Cl)cc2)c(-c2ccc(Br)cc2)n1 | 117%
3 | Cc1sc2ncnc(Sc3nc4ccccc4[nH]3)c2c1C | -54.7% (active)
4 | CCCc1nc2ccccn2c1Nc1ccc(C(=O)NO)cc1 | 111%
